Drawing on PubChem BioAssay (NCI), this text covers growth for eight compounds.

The panel holds about 83,000 compounds, 20% with a hit somewhere; the sample as a whole holds those more often.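 Compound tested at a single concentration for 48 hours in 96-well plates; a percent growth value below 10 was scored as active.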 Unmarked numbers belong to inactive results. Calls of active or inactive are those of the source.

Among the test systems are NCI-H23 lung; NCI-H226 lung; NCI-H322M lung; HOP-62 NSCLC; NCI-H460 lung; HOP-92 NSCLC; NCI-H522 lung; A549/ATCC NSCLC; 786-0 renal; COLO 205 colon; DU-145 prostate; K-562 leukemia; MALME-3M melanoma; MDA-MB-231 breast; RXF 393 renal; SF-268 CNS; SF-295 CNS; SF-539 CNS; UACC-257 melanoma; M14 melanoma.
Assay in all cases: NCI-60 one-dose screen, 48 h (100 = growth as untreated, 0 = no growth, -100 = all killed)
Details in all cases: 10 µM unless noted

Regarding `O=C(Nc1ccccc1CNc1nc(Nc2ccc(OCCN3CCCC3)cc2)ncc1Cl)NC1CCCCC1`, the growth in the test with NCI-H23 lung is 87.2%; with NCI-H226 lung it was 97%; with NCI-H322M lung, 109%; with HOP-62 NSCLC, 83.3%; in the test on NCI-H460 lung, 89.8%; in the test with HOP-92 NSCLC, 65.5%. In addition, the growth is 113% in the test on NCI-H522 lung; 85.4% in the test on A549/ATCC NSCLC; -25.2% (active) in the test with 786-0 renal; 89.3% in the test on COLO 205 colon; 82.8% with DU-145 prostate; 6.79% (active) in the test with K-562 leukemia. Also, the growth is 67.7% in the test on MALME-3M melanoma; 69.7% with MDA-MB-231 breast; 56.8% in the test with RXF 393 renal; 73.1% with SF-268 CNS; 82% with SF-295 CNS; 84.3% in the test on SF-539 CNS. For the same compound, the growth in the test with UACC-257 melanoma was 78.3%; with M14 melanoma, 31.1%.
For `COc1ccc(S(=O)(=O)N(C)c2oc(-c3ccc(Cl)cc3)nc2C#N)cc1`, the growth in the test on NCI-H23 lung is 79.7%; in the test on NCI-H226 lung it was 94.9%; with NCI-H322M lung, 98.2%; in the test with HOP-62 NSCLC it was 82.7%; with NCI-H460 lung, 95.9%; in the test with HOP-92 NSCLC, 77.2%. Moreover, the growth with NCI-H522 lung was 83%; in the test with A549/ATCC NSCLC it was 87.3%; with 786-0 renal, 98.2%; in the test with COLO 205 colon it was 97.9%; in the test on DU-145 prostate it was 97.9%; in the test with K-562 leukemia it was 20.3%. Further, the growth in the test on MALME-3M melanoma is 68.9%; in the test with MDA-MB-231 breast, 87%; with RXF 393 renal, 80.1%; in the test on SF-268 CNS, 82.7%; with SF-295 CNS, 91.9%; with SF-539 CNS, 82.9%. Also, the growth in the test with UACC-257 melanoma was 86.7%; in the test on M14 melanoma it was 53.8%.
Regarding `COc1ccc(Nc2nccc(Nc3ccc4[nH]ncc4c3)n2)cc1`, the growth with NCI-H23 lung is 40.3%; in the test with NCI-H226 lung, 28.1%; in the test with NCI-H322M lung, 63.2%; with HOP-62 NSCLC it was 49%; with NCI-H460 lung it was 24.9%; with HOP-92 NSCLC it was -1.08% (active). Further, the growth was 19.1% in the test on NCI-H522 lung; 24% with A549/ATCC NSCLC; 43.5% with 786-0 renal; 26.4% in the test with COLO 205 colon; 32% in the test on DU-145 prostate; 4.96% (active) in the test with K-562 leukemia. The growth was 76.1% in the test on MALME-3M melanoma; 48.6% with MDA-MB-231 breast; 31.8% in the test with RXF 393 renal; 47% in the test with SF-268 CNS; 47.7% with SF-295 CNS; 68.8% in the test on SF-539 CNS. In addition, the growth with UACC-257 melanoma was 46.2%; with M14 melanoma it was 33%.
With `C=CCn1c(SCC(=O)Nc2ccc(C(=O)/C=C/c3cc(OC)c(OC)c(OC)c3)cc2)nnc1-c1cc(-c2ccc(S(N)(=O)=O)cc2)nc2ccccc12`, the growth in the test with NCI-H23 lung is 88.9%; with NCI-H226 lung, 90.7%; in the test with NCI-H322M lung, 105%; in the test on HOP-62 NSCLC it was 111%; in the test with NCI-H460 lung, 94.9%; in the test with HOP-92 NSCLC, 96.9%. The growth is 92.7% in the test with NCI-H522 lung; 107% in the test on A549/ATCC NSCLC; 101% in the test with 786-0 renal; 109% in the test with COLO 205 colon; 105% with DU-145 prostate; 48.2% with K-562 leukemia. The growth with MALME-3M melanoma is 97.1%; with MDA-MB-231 breast, 83.1%; in the test with RXF 393 renal, 64.6%; in the test on SF-268 CNS it was 94.6%; in the test with SF-295 CNS it was 99%; in the test with SF-539 CNS, 86.6%. In addition, the growth with UACC-257 melanoma is 96.1%; with M14 melanoma, 95.6%.
Regarding `O=C(O)c1cc2ccccc2s1`, the growth in the test with NCI-H23 lung is 101%; in the test on NCI-H226 lung, 98.2%; in the test with NCI-H322M lung, 110%; in the test with HOP-62 NSCLC, 96.9%; with NCI-H460 lung it was 104%; in the test on HOP-92 NSCLC it was 90%. The growth was 107% with NCI-H522 lung; 104% with A549/ATCC NSCLC; 106% with 786-0 renal; 113% in the test on COLO 205 colon; 124% in the test with DU-145 prostate; 107% in the test with K-562 leukemia. For the same compound, the growth is 130% with MALME-3M melanoma; 104% in the test on MDA-MB-231 breast; 110% in the test on RXF 393 renal; 107% in the test with SF-268 CNS; 97.8% in the test on SF-295 CNS; 101% in the test on SF-539 CNS. The growth with UACC-257 melanoma is 105%; in the test with M14 melanoma, 110%.
Turning to `O=C(OCC(O)C(=O)NC12CC3CC(CC(C3)C1)C2)c1cccc(Br)c1` (stereo not given), the growth with NCI-H23 lung is 103%; in the test on NCI-H226 lung, 97.5%; in the test on NCI-H322M lung it was 102%; with HOP-62 NSCLC, 96.9%; in the test with NCI-H460 lung it was 108%; with HOP-92 NSCLC it was 90.1%. In addition, the growth is 91.9% in the test with NCI-H522 lung; 91.9% in the test with A549/ATCC NSCLC; 102% with 786-0 renal; 105% in the test on COLO 205 colon; 105% in the test with DU-145 prostate; 89.4% in the test on K-562 leukemia. Also, the growth in the test on MALME-3M melanoma is 101%; with MDA-MB-231 breast, 92%; in the test on RXF 393 renal, 110%; with SF-268 CNS, 103%; in the test on SF-295 CNS, 96.9%; in the test on SF-539 CNS, 96.2%. Moreover, the growth with UACC-257 melanoma was 91.1%; in the test on M14 melanoma, 95.5%.
On to `COC(=O)CNC(=O)c1ccc(NC(=O)c2[nH]c(C)c(Cl)c2Cl)c(O[C@H]2CCNC2)c1`, for which the growth in the test with NCI-H23 lung was 98.7%; in the test with NCI-H226 lung it was 104%; in the test on NCI-H322M lung, 109%; with HOP-62 NSCLC it was 95.6%; with NCI-H460 lung it was 108%; with HOP-92 NSCLC, 99%. Also, the growth in the test on NCI-H522 lung is 97.7%; with A549/ATCC NSCLC, 105%; in the test on 786-0 renal, 102%; with COLO 205 colon it was 110%; in the test on DU-145 prostate, 110%; in the test on K-562 leukemia, 90.7%. For the same compound, the growth was 109% in the test on MALME-3M melanoma; 105% in the test with MDA-MB-231 breast; 111% with RXF 393 renal; 102% in the test on SF-268 CNS; 105% with SF-295 CNS; 98% in the test on SF-539 CNS. For the same compound, the results for the growth with UACC-257 melanoma and in the test with M14 melanoma were 103% and 107%, respectively.
In the case of `Cc1cc(C)n(C(=O)CSc2nc3sc4c(c3c(=O)n2-c2ccccc2)CCCCC4)n1`, the growth was 91.6% in the test with NCI-H23 lung; 98.1% in the test with NCI-H226 lung; 99.1% in the test with NCI-H322M lung; 96.3% with HOP-62 NSCLC; 103% in the test on NCI-H460 lung; 95.1% with HOP-92 NSCLC. Besides, the growth with NCI-H522 lung was 85.8%; with A549/ATCC NSCLC it was 97.6%; in the test with 786-0 renal, 108%; with COLO 205 colon, 115%; in the test on DU-145 prostate, 106%; with K-562 leukemia, 97.1%. Moreover, the growth in the test on MALME-3M melanoma is 107%; in the test on MDA-MB-231 breast, 108%; in the test on RXF 393 renal, 99.9%; in the test on SF-268 CNS, 104%; with SF-295 CNS, 101%; in the test with SF-539 CNS, 105%. Also, the growth in the test on UACC-257 melanoma is 96.7%; in the test with M14 melanoma, 113%.
